Compound activity deposited in PubChem by The Scripps Research Institute Molecular Screening Center.
Only some compounds are listed: those with a hit (about 2.3% of all), similar ones and a draw of the others.
CHO-K1 Ca antag – counter-screen for M1 antagonists: effect in parental CHO-K1 cells; AID 602250; inhibition, % at 3 µM; ATP-induced calcium, Fluo-8 fluorescence; 360,000 compounds, 0.6% hits;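 active = inhibition above a per-plate cutoff, the plate's mean sample inhibition plus 3 SD, cut at about 24% in these data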
CHO-K1 Ca ag – counter-screen for M1 agonists: effect in parental CHO-K1 cells | Fluo-8 calcium fluorescence; scaled to maximal ATP response, vehicle zero | activation, % at 3 µM | 360,000 compounds, 0.48% hits | AID 602248; in the data active = activation above about 15%;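 also: untransfected CHO-K1 host cells lacking M1 receptor as counterscreen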
CHO-K1 Ca PAM – nonselective activator or artifact in parental CHO-K1 calcium assay; activation, % at 3 µM; ATP EC20, Fluo-8 calcium fluorescence; 0% at ATP EC20, 100% at ATP max; 360,000 compounds, 0.02% hits;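 active = activation above the run cutoff, the mean activation of all test compounds plus 3 SD, cut at about 40% in these data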;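 also: peak over basal fluorescence ratio in a 140 s read after ATP addition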
M1 antag – blocks human M1 muscarinic receptor. P11229. inhibition, % at 3 µM. AID 588852. CHO-K1 hM1, Fluo-8 calcium fluorescence, ACh EC80 antagonist. 360,000 compounds, 1.3% hits;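 active = percent inhibition above its own plate's cutoff, namely the mean of that plate's compound wells plus 3 SD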;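 also: peak over basal fluorescence ratio during 140 s after agonist addition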
Target sequence (P11229 whole entry, looked up): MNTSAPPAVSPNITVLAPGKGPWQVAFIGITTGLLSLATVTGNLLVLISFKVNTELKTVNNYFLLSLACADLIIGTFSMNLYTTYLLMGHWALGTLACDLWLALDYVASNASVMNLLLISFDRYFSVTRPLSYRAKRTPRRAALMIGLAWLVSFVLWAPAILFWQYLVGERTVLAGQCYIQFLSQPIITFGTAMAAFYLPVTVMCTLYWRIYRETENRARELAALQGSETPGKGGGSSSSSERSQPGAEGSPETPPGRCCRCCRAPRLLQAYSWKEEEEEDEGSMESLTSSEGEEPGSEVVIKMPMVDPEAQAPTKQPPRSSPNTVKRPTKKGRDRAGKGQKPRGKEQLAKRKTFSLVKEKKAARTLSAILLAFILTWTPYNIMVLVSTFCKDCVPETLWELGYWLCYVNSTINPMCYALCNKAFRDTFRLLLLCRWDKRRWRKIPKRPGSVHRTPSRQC
CHRM1 agonist – human M1 muscarinic receptor agonism | P11229 | CHO-K1 hM1, Fluo-8 calcium fluorescence, agonist mode; 0% DMSO, 100% acetylcholine EC100 | activation, % at 3 µM | 360,000 compounds, 0.33% hits | AID 588814;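 active = activation above the run's mean compound activation plus 3 SD, cut at about 16% in these data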;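 also: peak over basal fluorescence ratio within a 140 s kinetic read after compound addition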
M1 PAM – positive allosteric modulators of human M1 muscarinic receptor | 360,000 compounds, 0.088% hits | P11229 | activation, % at 3 µM | AID 588819 | CHO-K1 hM1, Fluo-8 calcium fluorescence, ACh EC20; 0% = ACh EC20, 100% = maximal ACh; in the data active = activation above about 19%, passing the limit was not always enough
Large screens that a line does not name were inactive.

CCSc1nsc(NC(=O)Nc2cccc(F)c2)n1	CHO-K1 Ca ag 18, M1 antag 38
CCN(CC(=O)NC1CCS(=O)(=O)C1)S(=O)(=O)c1ccccc1Cl (stereo not drawn)	none
COc1cccc(C(=O)NCC(=O)N2CCN(c3ccc(C(F)(F)F)cn3)CC2)c1	CHO-K1 Ca antag 27, M1 antag 37
CNC(=O)CSc1nnnn1CCCOC	M1 antag 43
O=[N+]([O-])c1ccccc1Oc1ccc(S(=O)(=O)N2CCOCC2)cc1	none
O=C(CCNS(=O)(=O)c1ccc2nsnc2c1)N1CCN(c2ccncc2)CC1	M1 antag 62
CCOC(=O)C1CCCN(C(=O)CSc2ccc(NC(C)=O)cc2)C1 (stereo not drawn)	none
CC1C(=O)N(Cc2cn(CCC3OCCCO3)nn2)CCS(=O)(=O)N1Cc1ccc(-c2ccc(F)cc2)cc1 (stereo not drawn)	none
O=c1c(O)c(-c2cccs2)oc2ccc(Cl)cc12	CHO-K1 Ca ag 77, M1 antag 62, CHRM1 agonist 144
O=C(c1ccc(N2C(=O)CCC2=O)cc1)N1CCCSC1=Nc1ccccc1	none
Cc1ccc(-n2nc(C(=O)c3ccccc3)n3c(=O)cc(-c4ccccc4)nc23)cc1	M1 antag 37
CC1CC(C)CN(CCOCCSc2ccccc2)C1 (stereo not drawn)	none
CCCCCCC[C@@H](C/C=C/CCC(=O)N(C)C/C(=C/Cl)C/C(=C\C(=O)N1CC(OC)=CC1=O)OC)OC	M1 antag 33
O=C1CN(C(=O)c2ccccc2)C(c2ccccc2)c2cc(F)ccc2N1 (stereo not drawn)	none
Cc1nc2c(nnn2Cc2ccccc2Cl)c(=O)[nH]1	none
COc1ccc(-n2nnnc2CNC(=O)C2CC(=O)N(c3ccc(F)cc3)C2)cc1 (stereo not drawn)	CHO-K1 Ca antag 28
CCOC(=O)C(CC)n1cnc2c(nnn2-c2cccc(OC)c2)c1=O (stereo not drawn)	none
O=C(NCc1ccc(F)cc1)c1cccc2c1C(=O)c1ccc(N3CCC(N4CCCCC4)CC3)cc1S2(=O)=O	M1 antag 40.2
O=C(Nc1cc(Oc2ccccc2)cc([N+](=O)[O-])c1)C12CC3CC(C1)CC(n1cnc(Cl)n1)(C3)C2	none
CN(C)CCCN1c2ccc3ccccc3c2Sc2cccc(Cl)c21	none
O=C(CC[C@H]1O[C@@H](n2cnc3c(NC(=O)c4ccccc4)ncnc32)[C@H](O)[C@@H]1O)NCC1CCN(Cc2ccccc2)CC1	CHO-K1 Ca antag 24
COc1ccc(CCNc2ncnc3cc(OC)c(OC)cc23)cc1OC	CHO-K1 Ca ag 16
Clc1ccc(SCCCN2CCCCC2)cc1	M1 antag 33
CC(C)=N/N=C(/c1ccc([N+](=O)[O-])cc1)C12CN3CN(CN(C3)C1)C2	CHRM1 agonist 50
CCn1cnc2sc(C(=O)Oc3cccc(C)c3)c(C)c2c1=O	CHO-K1 Ca ag 15
Cc1c(P(=S)(c2ccccc2)c2ccccc2)[n+]2ccccc2n1C/C=C/c1ccccc1	M1 antag 56
O=C(CN(Cc1ccco1)C(=O)c1ccc(F)cc1)Nc1ccccc1Br	none
CC(NC(=O)C1CCN(S(=O)(=O)c2cc([N+](=O)[O-])ccc2Cl)CC1)c1ccccc1 (stereo not drawn)	none
c1ccc(N2CC[N+]3(CCCC3)CC2)nc1	M1 antag 54
Cc1ccc(N2C(=O)CCC(C(=O)O)C2c2cccs2)cc1 (stereo not drawn)	none
Cn1c(=O)[nH]c(=O)c2c1nc(SCC(=O)O)n2CCc1ccccc1	none
COCCN(C(=O)c1csnn1)C(C(=O)NC1CCCCC1)c1ccccc1F (stereo not drawn)	none
CCOc1ccc(C(C)NC(=O)C2CCC2)cc1 (stereo not drawn)	CHO-K1 Ca antag 23.7
Cc1ccc(S(=O)(=O)N2CCNC(=O)CC2)cc1	CHO-K1 Ca ag 22.9
CCS(=O)(=O)N1Cc2ccccc2CC1C(=O)Nc1nc(C)cs1 (stereo not drawn)	CHO-K1 Ca antag 32
CC1=[N+](C)N(c2ccccc2)C(=O)C1N=Cc1c(Cl)cccc1Cl (stereo not drawn)	CHO-K1 Ca ag 16
Cc1cccc(NC(=O)CSc2nc3ccccc3c3nc(CCc4c(C)n[nH]c4C)nn23)c1	M1 antag 51
CCCOc1ccc(OCCn2nc(C(=O)O)c3ccccc3c2=O)cc1	none
CSc1ccccc1C(=O)NCc1ccccc1C	none
CCOc1cc(/C=C(/C#N)c2nc3ccccc3[nH]2)ccc1OCc1ccc(C(=O)O)o1	none
CN1C(=O)Cc2cc(S(=O)(=O)N3CCN(c4cccc(Cl)c4)CC3)ccc21	none
